From PubChem BioAssay
FECH block = inhibitors of human ferrochelatase; AID 1671448; hit rate 3.3% among 20,000; P22830; purified FECH, Ni-mesoporphyrin absorbance 550 nm; calls only at 10 µM (by protocol);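 active means enzyme reaction rate more than 3 SD below the solvent-only control wells on the same plate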;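 further: lower slope than DMSO wells means FECH inhibition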
Target sequence (P22830 whole entry, looked up): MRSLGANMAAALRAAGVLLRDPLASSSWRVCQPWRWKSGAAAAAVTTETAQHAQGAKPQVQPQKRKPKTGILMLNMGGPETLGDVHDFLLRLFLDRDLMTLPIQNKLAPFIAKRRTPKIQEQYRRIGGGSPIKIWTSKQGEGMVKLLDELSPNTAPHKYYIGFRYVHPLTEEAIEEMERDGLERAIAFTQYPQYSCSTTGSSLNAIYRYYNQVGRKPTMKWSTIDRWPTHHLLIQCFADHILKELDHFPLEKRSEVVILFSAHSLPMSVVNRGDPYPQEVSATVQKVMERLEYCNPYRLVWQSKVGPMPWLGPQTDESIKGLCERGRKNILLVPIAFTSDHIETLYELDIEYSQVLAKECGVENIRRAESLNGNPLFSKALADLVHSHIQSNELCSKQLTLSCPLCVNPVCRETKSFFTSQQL
* hit, by the source's call; i = inactive; + = active, no number. Many of the other results were omitted from the sample, so hits are more common in it than they were.

SMILES | FECH block
Cc1ccc(Cl)cc1NCc1cc(=O)n2[nH]c(-c3ccc(C(C)(C)C)cc3)nc2n1 | +
CS(=O)(=O)N1CCN(c2cc(-c3ccc(F)cc3)ncn2)CC1 | +
CCCc1c(C)nc2ncnn2c1Sc1ccc(NC(=O)Nc2cccc(OC)c2)cc1 | +
Cc1ccc2cc(-c3noc(CCC(=O)N4CCCC(C)C4)n3)c(=O)[nH]c2c1 (centres undefined) | i
CCOc1ccc(NC(=O)CN2CCCN(Cc3cc(C)ccc3C)S2(=O)=O)cc1 | +
COc1c[nH]c(C(=O)N2CCC(=O)N(CC3CC3)C(C(C)C)C2)cc1=O (centres undefined) | i
COc1ccccc1CNc1nc(Nc2ccc(C)c(C)c2)c2cnn(-c3ccccc3)c2n1 | i
CCOc1ccc(NC(=O)Nc2ccc(Sc3cc(CC)nc4nc(C)nn34)cc2)cc1 | i
Cc1ccc(CNC(=O)CN2CCCN(Cc3cccc(C)c3)S2(=O)=O)cc1 | i
Cc1ccccc1-c1ncc(CN(Cc2nccn2C)C2CC2)s1 | i
O=C(c1cccc2ccnn12)N(CCO)Cc1nccs1 | i
Cc1cccc(NC(=O)CN2CCCN(Cc3cccc(F)c3)S2(=O)=O)c1 | i
Cc1cc(Cl)cc2c(=O)n(CC3(CO)CCC3)cnc12 | +
O=C(CN1CCN(Cc2ccc(F)cc2)S1(=O)=O)NCc1ccccc1 | i
Cc1ccc(OCC(=O)Nc2ccc(C)c(OCc3cc(=O)n4cccc(C)c4n3)c2)cc1C | +
CCc1ccc2c(c1)-c1ccccc1S(=O)(=O)N2CC(=O)NCc1ccccn1 | +
COCc1nc2cccnc2n1C1CCN(S(=O)(=O)c2ccc(Br)cc2)CC1 | i
Cc1c(Cl)cccc1NCc1cc(=O)n2[nH]c(NCc3ccc(F)cc3)nc2n1 | i
Cn1ccnc1-c1nccn1CC1CCS(=O)(=O)C1 (centres undefined) | i
Cc1ccc(NC(=O)CN2CCN(Cc3cccc(C)c3)S2(=O)=O)cc1 | +
CCCc1cc(=O)n2[nH]c(CNc3ccc(Cl)cc3)nc2n1 | +
Cc1ccc(C)c(NS(=O)(=O)c2ccc3c(c2)CCN3C(=O)CCC(=O)N2CCOCC2)c1 | i
Cc1cc(C)c(NC(=O)CN2CCCN(Cc3ccccc3)S2(=O)=O)c(C)c1 | i
Cc1cccc(CN2CCCN(CC(=O)Nc3ccc(C)c(F)c3)S2(=O)=O)c1 | i
CC(=O)Nc1nc2n(n1)C(c1c(F)cccc1Cl)C=C(c1ccc(Cl)cc1)N2 (centres undefined) | i
SMILES | FECH block
CCc1ccc2c(c1)-c1ccccc1S(=O)(=O)N2CC(=O)N1CCN(C)CC1 | +
NS(=O)(=O)c1ccc(CN2Cc3ncccc3C2=O)cc1 | i
Cc1cc(C)c(CN2CCCN(Cc3ccccc3)S2(=O)=O)c(C)c1 | +
O=C(CCN1CCC(OCc2cccnc2)CC1)NC1CCCCCC1 | +
CCSCC(C)NCc1noc(-c2ccco2)n1 (centres undefined) | i
CCn1c(=O)n(Cc2ccccc2Cl)c(=O)c2cnc(-c3ccc(OC)cc3)nc21 | i
COc1ccc(Cl)cc1NCc1cc(=O)n2[nH]c(NCc3ccccc3)nc2n1 | i
COc1ccccc1CNC(=O)CN(C)Cc1ncc(C)[nH]1 | i
O=C(CN1c2ccc(F)cc2-c2ccccc2S1(=O)=O)NCCCn1ccnc1 | i
Cc1cccc(OCC(=O)Nc2ccc(C)c(OCc3cc(=O)n4cccc(C)c4n3)c2)c1 | +
COc1cccc(Nc2cc(-n3nc(C)cc3C)ncn2)c1 | i
COc1ccc(OCC(=O)Nc2cccc(N3CCCS3(=O)=O)c2)cc1 | i
COC(=O)c1ccc(NC(=O)c2nc3ccccc3n(C)c2=O)cc1 | i
O=C1CC(=O)Nc2cc(S(=O)(=O)N3CCN(c4ccc(F)cc4)CC3)ccc2N1 | +
O=C(CN1CCCN(Cc2ccccc2Cl)S1(=O)=O)Nc1ccc(F)c(Cl)c1 | +
Cc1cccn2c(CC(=O)NCCc3csc(-c4ccncc4)n3)cnc12 | i
COc1ccc(OC)c(Nc2nc(NCc3ccc(C)cc3)nc3c2cnn3-c2ccccc2)c1 | i
CCOc1ccc(N(Cc2nc3nc(C)cc(C)n3n2)C(=O)c2cccc(C)c2)cc1 | i
OCCN1CCN(c2nc(Nc3cccc(F)c3)c3cnn(-c4ccccc4)c3n2)CC1 | i
Cc1cccc(-c2cc(N3CCN(S(=O)(=O)c4c(C)noc4C)CC3)ncn2)c1 | i
Cc1cnc(C(=O)NCC2CCN(c3cnn(C)c(=O)c3)C2)[nH]1 (centres undefined) | i
Cc1cc(C)cc(Nc2c(-c3ccc4c(c3)CCCC4)c(=O)c2=O)c1 | i
Cn1ncc2c(NCCNC(=O)c3cccnc3)nc(C(C)(C)C)nc21 | i
O=C(NCCc1c[nH]c2ccccc12)c1nc[nH]c1C(=O)NCc1ccccn1 | i
O=c1cc(CN2CCCC2)nc2nc(NCc3ccc(Cl)cc3)[nH]n12 | i
SMILES | FECH block
CCC(C(=O)N(C)Cc1ccc(C)o1)n1cccc1 (centres undefined) | i
O=C(C(Cc1cnc[nH]1)n1cccc1)N1CC2CC3CC1C[C@@H](C3)C2 (some centres undefined) | i
Cc1ccc(NC(=O)CN2CCN(Cc3ccccc3C)S2(=O)=O)cc1 | i
CCCc1c(C)nc2ncnn2c1Sc1ccc(NC(=O)CC)cc1 | i
CC(C)(C)CNC(=O)c1[nH]cnc1C(=O)NC1CCC(O)CC1 (centres undefined) | i
COc1ccccc1CNC(=O)c1[nH]cnc1C(=O)NCC1CC1 | i
Cc1cccc(-c2c(-c3ccccc3)ncn2Cc2cc(C)on2)c1 | i
O=C(Nc1nc2n(n1)C(c1c(F)cccc1Cl)C=C(c1ccccc1)N2)c1ccco1 (centres undefined) | i
Cc1ccc(-c2nc(C)cc(OCC(=O)Nc3cc(C)ccc3C)n2)cc1 | i
CCn1c(=O)n(Cc2cccc(OC)c2)c(=O)c2cnc(-c3ccc(OC)cc3)nc21 | i
CCN(CC)CCNc1nc(Nc2ccc(F)cc2)c2cnn(-c3ccccc3)c2n1 | i
CCS(=O)(=O)N1CCN(C(=O)C2CCCN(Cc3ccco3)C2)CC1 (centres undefined) | i
CSc1ncc(CN2CCCC2c2nc(C(C)C)no2)cn1 (centres undefined) | i
COc1cc(OC)c(NC(=O)CN2CCN(Cc3ccccc3F)S2(=O)=O)cc1Cl | i
CC(C)Cc1ncc2c(n1)CN(C(=O)c1ccccn1)C2 | i
Cc1ccc(N2C(=O)CCS2(=O)=O)cc1S(=O)(=O)N1CCN(c2ccc(F)cc2)CC1 | +
Cc1ccc(OC(C)C(=O)Nc2ccccc2SCc2cc(=O)n3c(ncn3C(C)C)n2)cc1 (centres undefined) | i
Cc1cccc(C(=O)Nc2ccc(Nc3nc(C)cc(N(C)C)n3)cc2)c1 | i
CCC(=O)Nc1nc2n(n1)C(c1c(F)cccc1Cl)C=C(c1ccc(Cl)cc1)N2 (centres undefined) | i
Cc1ccc(-c2cc(N3CCN(S(C)(=O)=O)CC3)ncn2)cc1 | i
Cc1ccc(S(=O)(=O)NCc2nc3cccnc3n2C(C)C)cc1Cl | i
CCOc1ccc(N2CC(NC(=O)C(CC)CC)CC2=O)cc1 (centres undefined) | i
